Compound activity as filed in PubChem BioAssay.
Sm TGR inh: S. mansoni TGR enzyme inhibition; Q962Y6; purified TGR, DTNB reduction, TNB absorbance 405 nm; Potency, µM (doses to about 114 µM), for inactives: top-dose activity change, negative = inhibition, actives largely listed as inhibitors; hit rate 3% among 360,000; also: nearly all actives have a fitted effect of over 60% in size
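First, TGR (20 nM dispensed) and NADPH were mixed with compound. Second, a 15 min room-temperature incubation followed. Third, further NADPH and then DTNB were added to start the reaction. Finally, TNB absorbance was monitored kinetically.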
AmpC detergent: AmpC beta-lactamase inhibition with detergent present; AmpC hydrolysis of nitrocefin, absorbance 480 nm, 0.01% Triton; Potency, µM (series often up to 114 µM), without a hit: at the highest dose activity change, negative = inhibition, most hits filed as inhibitors; hit rate 0.041% among 370,000; P00811; AID 485294;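 also: 0% = no-compound wells and -100% = no-enzyme wells; nearly all actives have a fitted effect of over 25% in size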
Target sequence (P00811 whole entry, looked up): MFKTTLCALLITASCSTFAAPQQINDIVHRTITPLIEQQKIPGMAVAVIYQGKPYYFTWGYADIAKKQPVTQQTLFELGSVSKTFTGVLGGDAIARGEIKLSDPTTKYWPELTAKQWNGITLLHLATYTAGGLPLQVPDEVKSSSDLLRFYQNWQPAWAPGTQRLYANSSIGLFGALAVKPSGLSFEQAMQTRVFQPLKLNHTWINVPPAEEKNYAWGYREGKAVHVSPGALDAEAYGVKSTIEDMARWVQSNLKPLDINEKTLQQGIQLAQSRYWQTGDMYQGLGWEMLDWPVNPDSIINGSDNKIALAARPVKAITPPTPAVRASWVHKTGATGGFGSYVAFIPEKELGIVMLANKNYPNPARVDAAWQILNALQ
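AmpC (5.3 nM in the dispensed reagent) in 20 mM phosphate pH 7.0 with 0.01% (detergent screen) or 0.0001% Triton X-100 was preincubated with compounds for 15 min at room temperature. Nitrocefin was then added from an 800 uM solution, and hydrolysis was followed at 480 nm.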
FBPA Giardia inh: blocks Giardia fructose-bisphosphate aldolase activity; A8B2U2; purified Giardia FBPA; Potency, µM (titrated, usually from 59.6 µM), inactives show top-dose activity, negative = inhibition, hits mostly inhibitors; hit rate 0.71% among 290,000; AID 2451; also: nearly all actives have a fitted effect of over 55% in size
Target sequence (A8B2U2 whole entry, looked up): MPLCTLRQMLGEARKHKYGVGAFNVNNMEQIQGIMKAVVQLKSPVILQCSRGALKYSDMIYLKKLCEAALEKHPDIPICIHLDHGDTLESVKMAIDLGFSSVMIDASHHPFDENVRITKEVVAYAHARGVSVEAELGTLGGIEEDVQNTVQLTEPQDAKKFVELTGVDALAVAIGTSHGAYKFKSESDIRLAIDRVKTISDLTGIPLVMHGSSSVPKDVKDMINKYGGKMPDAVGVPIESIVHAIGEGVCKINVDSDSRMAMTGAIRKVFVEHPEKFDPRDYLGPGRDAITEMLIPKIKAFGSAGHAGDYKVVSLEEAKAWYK
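Giardia FBPA (40 nM reagent) was preincubated 10 min at RT with compound (up to 57.5 uM final), then substrate plus GAPDH/TPI/NAD/arsenate coupling system with diaphorase/resazurin was added; resorufin fluorescence (525/598 nm) was read after 20 min.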
AmpC no deterg: blocks E. coli AmpC beta-lactamase in detergent-free assay; P00811; AmpC nitrocefin hydrolysis, absorbance 480 nm, 0.0001% Triton; Potency, µM (highest dose often 57.1 µM), without a hit: top-dose activity change, negative = inhibition, usual class: inhibitors; hit rate 0.52% among 330,000;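 also: plate controls were no compound for no effect and no enzyme for full effect; nearly all actives have a fitted effect of over 20% in size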
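AmpC (5.3 nM in the dispensed reagent) in 20 mM phosphate pH 7.0 with 0.01% (detergent screen) or 0.0001% Triton X-100 was preincubated with compounds for 15 min at room temperature. Nitrocefin was then added from an 800 uM solution, and hydrolysis was followed at 480 nm.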
* = called active by the depositor; [ ] = another dose, or the depositor's remark. A selection: hits, their analogues and other compounds. The true share with any hit is near 3.6%. Calls follow the shape of the dose curve; as a rule, active = well fitted curve in the direction sought with a large enough effect; inconclusive = small, poorly fitted or top-dose-only effect, or another doubt; inactive = no such curve, though single readings can be large; an effect the other way counts as inactive or inconclusive. Unless noted, % is scaled to controls: 0 for no effect and ±100 for the full control effect; potency is read from the fitted curve at half-maximal effect.

Screening Cc1ccc(-c2nn(-c3ccc(F)cc3F)c3c2cnc2ccc(F)cc23)cc1 returned Sm TGR inh 3.7% and AmpC detergent 7.2%.
For O=C(CCNc1ccc(F)c(Cl)c1)c1ccco1 the results were Sm TGR inh 8.91µM*, AmpC detergent -5.5%, FBPA Giardia inh -4.0% and AmpC no deterg -23.1%.
For COc1cc(Nc2nc(SCc3ccccc3Cl)nc3ccccc23)cc(OC)c1 the results were Sm TGR inh 1.5% and AmpC detergent -4.2%.
`Cc1cccc(NCc2ccc(O)c3ncccc23)c1` gave Sm TGR inh 0.1µM*, AmpC detergent 4.9%, FBPA Giardia inh -7.7% and AmpC no deterg -14.9%.
Screening Cc1nn(-c2ccccc2)c(C)c1C(=O)NCc1ccccc1F returned Sm TGR inh 0.6%, AmpC detergent -3.8%, FBPA Giardia inh 1.1% and AmpC no deterg 2.5%.
For CC(C)CS(=O)(=O)c1oc(-c2ccc(F)cc2)nc1S(=O)(=O)c1ccccc1 the results were Sm TGR inh 1.12µM* and AmpC detergent -6.6%.
For COc1ccc(S(=O)(=O)N2CCCC(C(=O)NCc3ccco3)C2)cc1OC (configuration not stated) the results were Sm TGR inh -5.9%, AmpC detergent 3.7%, FBPA Giardia inh 11.2% and AmpC no deterg 31.4%.
`Cc1ccc(-c2c(C)c(-c3ccc(F)cc3)nc(N)c2C#N)o1` gave Sm TGR inh 28.2µM*, AmpC detergent -15.2%, FBPA Giardia inh -16.1% and AmpC no deterg -35.2%.
Screening CC[C@H](C)[C@H](NC(=O)[C@H](Cc1ccccc1)NC(=O)[C@H](CCC(=O)O)NC(=O)[C@H](CCCCN)NC(=O)[C@H](C)NC(=O)[C@H](C)NC(=O)[C@H](CCC(N)=O)NC(=O)CNC(=O)[C@H](CCC(=O)O)NC(=O)[C@H](CC(C)C)NC(=O)[C@H](Cc1ccc(O)cc1)NC(=O)[C@H](CO)NC(=O)[C@H](CO)NC(=O)[C@@H](NC(=O)[C@H](CC(=O)O)NC(=O)[C@H](CO)NC(=O)[C@@H](NC(=O)[C@H](Cc1ccccc1)NC(=O)[C@@H](NC(=O)CNC(=O)[C@H](CCC(=O)O)NC(=O)[C@H](C)NC(=O)[C@@H](N)Cc1cnc[nH]1)[C@@H](C)O)[C@@H](C)O)C(C)C)C(=O)N[C@@H](C)C(=O)N[C@@H](Cc1c[nH]c2ccccc12)C(=O)N[C@@H](CC(C)C)C(=O)N[C@H](C(=O)N[C@@H](CCCCN)C(N)=O)C(C)C returned FBPA Giardia inh -1.5%.
Screening Cc1ccc(-c2nonc2NC(=O)c2ccco2)cc1C returned Sm TGR inh -0.6% and AmpC detergent 1.2%.
`CCCN(CCC)S(=O)(=O)c1ccc(NS(C)(=O)=O)cc1` gave Sm TGR inh 3.3%, AmpC detergent -4.6%, FBPA Giardia inh 7.3% and AmpC no deterg -18.1%.
CC(=O)c1c(C)[nH]c(C(=O)NCCc2c[nH]c3ccccc23)c1C was read as Sm TGR inh 0.7%, AmpC detergent -17.2%, FBPA Giardia inh -17.3% and AmpC no deterg -16.1%.
For Nc1c(C(=O)NCc2ccco2)c2nc3ccccc3nc2n1Cc1ccccc1 the results were Sm TGR inh 28.2µM*, AmpC detergent 0.9%, FBPA Giardia inh inconclusive and AmpC no deterg 1.3%.
`Cc1cc(C)nc(NS(=O)(=O)c2ccc(Br)s2)c1` gave Sm TGR inh inconclusive, AmpC detergent 9.5%, FBPA Giardia inh inconclusive and AmpC no deterg -10.1%.
CCN(c1ccccc1)c1nnc(NC(=O)Nc2cccc(Cl)c2C)s1 was read as Sm TGR inh -18.7% and AmpC detergent 19.0%.
`COc1ccc2c(CNCc3ccco3)c(C(=O)O)n(Cc3ccc(F)cc3Cl)c2c1` gave Sm TGR inh 6.3% and AmpC detergent 17.5%.
N#CC1=C(SCC(=O)NC2CCCCC2)NC(=O)CC1c1ccco1 (configuration not stated) was read as Sm TGR inh 70.2%, AmpC detergent -7.2%, FBPA Giardia inh -7.1% and AmpC no deterg -25.4%.
Screening COC(=O)N1C(=O)[C@](c2ccc(Cl)cc2)(C(C)C)N1C(=O)OC returned Sm TGR inh 10µM*, AmpC detergent -20.1%, FBPA Giardia inh 2.1% and AmpC no deterg 36.7%.
`CC(C)Cn1c2c(c(O)c(C(=O)Nc3ncccc3O)c1=O)CCCC2` gave Sm TGR inh inconclusive, AmpC detergent -15.4%, FBPA Giardia inh 7.92µM* and AmpC no deterg -3.5%.
CCOc1ccc(NC(=O)c2c(NCc3ccc(C)o3)sc3c2CCCCC3)cc1 was read as Sm TGR inh 8.91µM* and AmpC detergent 3.7%.
Screening Cc1cc(C)c(C)c(S(=O)(=O)N2CCC(C(=O)Nc3ccncc3)CC2)c1C returned Sm TGR inh 4.1%, AmpC detergent 5.6% and AmpC no deterg 131.9%.
For Cc1ccc2c(c1)/C(=C/c1ccc(F)cc1)C(=O)N2 the results were Sm TGR inh 2.3%, AmpC detergent -4.3%, FBPA Giardia inh -2.9% and AmpC no deterg -19.8%.
Screening O=C(NC1CCCC1)c1ccc2c(=O)n(Cc3ccccc3)c(SCc3ccccc3F)nc2c1 returned Sm TGR inh -5.8% and AmpC detergent -10.7%.
For CCc1nc2ccc(C(=O)NCc3ccco3)cc2nc1CC the results were Sm TGR inh 28.2µM*, AmpC detergent 3.1%, FBPA Giardia inh 1.7% and AmpC no deterg -10.9%.
`C/C(=C\C(=S)Nc1ccccc1)Nc1cccc2ccccc12` gave Sm TGR inh -13.1%, AmpC detergent -1.2%, FBPA Giardia inh inconclusive and AmpC no deterg -21.9%.
For Oc1ccc(CNCc2ccc3c(c2)OCO3)c2cccnc12 the results were Sm TGR inh 5.62µM*, AmpC detergent -9.2% and AmpC no deterg -14.9%.
`O=[N+]([O-])c1c(NCCCO)cc(Sc2ccc(Cl)cc2)c2nonc12` gave Sm TGR inh 5.62µM*, AmpC detergent -7.6%, FBPA Giardia inh inconclusive and AmpC no deterg -2.4%.
Screening CCC1(c2ccccc2)NC(=O)N(CC(=O)NC2CCCC2)C1=O (configuration not stated) returned Sm TGR inh -1.8%, AmpC detergent -7.5% and AmpC no deterg -3.9%.
O=C(O)c1ccc(N=Cc2c(O)ccc3ccccc23)cc1 was read as Sm TGR inh inconclusive, AmpC detergent -10.1%, FBPA Giardia inh inconclusive and AmpC no deterg -25.1%.
Screening O=C(N/N=C/c1cccc(C(F)(F)F)c1)c1cc2c(s1)-c1ccccc1CC2 returned Sm TGR inh 2.3%, AmpC detergent -3.8%, FBPA Giardia inh -0.8% and AmpC no deterg 0.159µM*.
For CC(C)(C)c1ccc(C(=O)CCCSC2=C(C#N)C(c3ccco3)C3=C(CCCC3=O)N2)cc1 (configuration not stated) the results were Sm TGR inh 39.8µM*, AmpC detergent -4.3%, FBPA Giardia inh -10.5% and AmpC no deterg -18.0%.
For CCOc1ccc(C(=O)Nc2nnc(S(=O)(=O)N(C)Cc3ccco3)s2)cc1 the results were Sm TGR inh inconclusive, AmpC detergent inconclusive, FBPA Giardia inh 5.6% and AmpC no deterg -26.6%.
For COc1ccccc1OCCCN1C(=O)C(=O)c2cccc(C)c21 the results were Sm TGR inh 3.16µM*, AmpC detergent 0.1%, FBPA Giardia inh inconclusive and AmpC no deterg 3.2%.
For Cc1ccccc1C(=O)N=c1c(C#N)cc2c(=O)n3cccc(C)c3nc2n1Cc1ccco1 the results were Sm TGR inh inconclusive, AmpC detergent -3.1%, FBPA Giardia inh -0.5% and AmpC no deterg -33.3%.
